Reference: the supplement of paper PMC10338343
± gives the standard deviation.

Tested on: MILI (PIWIL2) piRISC loaded with L1MC piRNA (26 nt)
Experiment: pre-steady-state target cleavage rate (min^-1); guide: L1MC piRNA 5'p-UAACUAAAUACUAUGCAAGCUGUAGG; MIWI and MILI are mouse PIWI proteins and EfPiwi is from a freshwater sponge; tags in brackets are library labels; higher = faster piRNA-guided slicing of the target
Outline: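 The pre-steady-state cleavage rate came from a burst-and-steady-state fit to pooled data from three Cleave-'n-Seq trials, in which uncleaved targets were sequenced and normalised to depth and to weakly complementary targets. Each reaction held 0.1 nM transcribed, DNA-blocked target RNA library and 1 nM active affinity-purified piRISC carrying one synthetic guide, with or without 500 nM GTSF1 partner protein, in HEPES–potassium acetate buffer at 33 °C for 0–8 or 0–960 min. k3 was capped at 0.0001 min^-1.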

[1] = auxiliary factor: 500 nM mouse GTSF1
[2] = auxiliary factor: none (no GTSF1)

Sequence	pre-steady-state target cleavage rate [1]	pre-steady-state target cleavage rate [2]
UCCUGGAUGUGCAUGCAUUGUAUUUAGUUA	0.0212 ± 0.0051	0.00604 ± 0.0024
UCCUGGUACAGCUAGCAUAGUAUAUAGUUA	0.183 ± 0.026	0.00329 ± 0.0024
UCCUGGAACAGCUAGCAUAGUAUAUAGUUA	0.229 ± 0.026	0.00524 ± 0.0027
UCCUGGAUGUGGUUGCAUAGUAUUAAGUUA	0.171 ± 0.048	0.00678 ± 0.0029
UCCUGGAUGUGCUAGCAAAGUAUUUAGUUA	0.0105 ± 0.0034	0.00469 ± 0.0015
UCCUGCUACAGCUUGCAUAGAUAUUUAGUUA	0.0121 ± 0.005	0.00419 ± 0.0019
UCCUGCUACAGCUUCGUUAGUAUUUAGUUA	0.239 ± 0.022	0.00333 ± 0.0027
UCCUGGAUGUCCUUGGAUAGUAUUUUGUUA	0.139 ± 0.031	0.00318 ± 0.0024
UCCUGGUUCAGCUUGCAUAGAAUUUAGUUA	0.0374 ± 0.011	0.003 ± 0.0029
UCCUGGAUGUGCUUGGAUAGUAAUUAGUUA	0.0687 ± 0.014	0.00472 ± 0.0026
UCCUGGAUGUCGAUCGCAUAGUAUUUAGUUA	0.0384 ± 0.0094	0.00367 ± 0.0026
UCCUGGAUCAGCUUGCAUAGUAUUUACUUA	0.0636 ± 0.008	0.00403 ± 0.0024
UCCUGGAUGUGCUUGCAUAGUAGUUAGUUA	0.0647 ± 0.01	0.0055 ± 0.0027
UCCUCCUACAGCUUGCUAGUAUUUAGUUA	0.037 ± 0.013	0.00462 ± 0.0021
UCCUGGUACAGCUUGGAUAGUAUUAAGUUA	0.174 ± 0.038	0.00474 ± 0.0033
UCCUGGAUGUGCUUGCAGAGUAUUUAGUUA	0.0463 ± 0.009	0.00711 ± 0.0023
UCCUGGAUCAGCUUGCAUAGUAUUUAUUUA	0.0819 ± 0.017	0.00658 ± 0.0024
UCCUGGAUGUCGAUGCAUAGUAUUUUAGUUA	0.0747 ± 0.0088	0.00647 ± 0.0026
UCCUGGAUGUCCUUGGAUAGUAUUUAGUAA	0.121 ± 0.019	0.00376 ± 0.0019
UCCUGGUACAGCUUGCAUAGUUUUAAGUUA	0.0506 ± 0.014	0.00428 ± 0.0033
UCCUGGAACAGCUAGCAUUGUAUUUAGUUA	0.164 ± 0.013	0.0074 ± 0.0021
UCCUGGAUGUCGAUGCAUAGUUUAUAGUUA	0.00501 ± 0.0045	0.00379 ± 0.0026
UCCUGGAUGUCCUUGCAUAGUACUUUAGUUA	0.0282 ± 0.011	0.00534 ± 0.0022
UCCUGGAUGUCGAACCAUAGUAUAUAGUAA	< 0.0001	< 0.0001
UCCUGGAUGAGCUAGCAUAGUAUAUAGUUA	0.242 ± 0.034	0.0046 ± 0.0022
UCCUGGAACUGCUUGCAUAGUAUUUACUUA	0.0984 ± 0.027	0.00292 ± 0.0023
UCCUGCUACUGCUUGGAUAGUAUUUAGUUA	0.221 ± 0.016	0.00763 ± 0.0018
UCCUGGAUGUCGAUGCAUAGUAUCUAGUUA	0.0915 ± 0.017	0.00396 ± 0.0023
UCCUGGAUCAGCUUGGUUAGUAUUUAGUAA	0.256 ± 0.031	0.00444 ± 0.0025
UCCUGGAUGAGCUUGCAUAGUAUAAUGUUA	0.229 ± 0.061	0.00329 ± 0.0028
